Experimental findings from PubChem BioAssay AID977607 (Broad Institute, 2014) are described below.

The campaign covered roughly 1,500 compounds. About 460 (31%) were called active. About 1% were inconclusive and are not listed.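 Rule for the calls: active = curve reaches 40% activation over neutral controls at an AC40 no higher than the top valid tested concentration; inconclusive = no clear call, values can overlap the other calls; inactive = signal moving opposite to the expected increase, and the rest.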 A selection follows. Measured potencies and affinities stand elsewhere.

A short description of this experiment: GLuc-reported insulin release enhancers, glucose-stimulated beta cells – cell-based, INS-1E, Gaussia luciferase, luminescence, cherry-pick, set 2, dose response (AID 977607).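 Note: 0% = median of the plate neutral control wells.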 The note with it: INS-1E GLuc insulin secretion reporter, 2-3 h, hits give high values; at 35 µM, 100% = signal doubled over neutral wells unless noted.
In the case of `Cc1cc(C)nc(NC(N)=NCCc2c[nH]c3ccccc23)n1`, the max activation is -23.4% [at 0.046 µM, 100% = signal doubled over neutral wells] (inactive). The result for `CCN(CC)CCCN=C1N[C@@H](c2ccccc2)C(C(=O)OC)=C(C)N1CC` reads -23.5% [at 3.8 µM, 100% = signal doubled over neutral wells] (inactive). Next, `COC(=O)C1=C(C)N(Cc2ccc(C(F)(F)F)cc2)C(=NCC2CC2)NC1c1ccccc1` (configuration not stated): -21% [at 3.8 µM, 100% = signal doubled over neutral wells] (inactive); `COc1cc(C(F)(F)F)c(C(=O)NCc2cccc(Cl)c2)cn1`: -11.8% (inactive); `CCCCN(Cc1nc2ccccc2c(=O)[nH]1)C(=O)c1nn(C)c(=O)c2ccccc12`: -30.4% [at 0.0016 µM, 100% = signal doubled over neutral wells] (inactive). Next, `Clc1cc(NC2CCCCC2)ncn1`: -22.5% [at 11 µM, 100% = signal doubled over neutral wells] (inactive); `CC(C)c1cc(C(C)C)n2nc(N)nc2n1`: 24.3% (inactive); `COCCOC(=O)C1=C(C)NC(=O)N(C(C)=O)C1c1ccc(Cl)cc1` (configuration not stated): -26.3% [at 3.8 µM, 100% = signal doubled over neutral wells] (inactive). On to `NC1=NC(=O)C(Cc2ccc(F)cc2)S1` (configuration not stated), for which the max activation was -13% [at 0.015 µM, 100% = signal doubled over neutral wells] (inactive). The result for `CCCNC(=O)C1(C)CCN(C(=O)c2cccc(C(F)(F)F)c2)C1` (configuration not stated) reads -15.8% [at 0.135 µM, 100% = signal doubled over neutral wells] (inactive).

Turning to `O=C(c1ccccc1F)N1CCCC(N2CCN(Cc3ccc4c(c3)OCO4)CC2)C1` (configuration not stated), the max activation is -12.4% [at 0.0016 µM, 100% = signal doubled over neutral wells] (inactive). Next, `CCCCc1nnc2c(N(C)S(=O)(=O)c3ccccc3)nc3ccccc3n12`: -17.8% [at 0.015 µM, 100% = signal doubled over neutral wells] (inactive); `Cc1cccc(N2CCN(C(=O)c3cccn4c(=O)c5c(C)c(C)sc5nc34)CC2)c1C`: -13.3% [at 0.046 µM, 100% = signal doubled over neutral wells] (inactive). As for `COC(=O)C1CCN(c2cc(Cl)nc(N)n2)CC1`, the max activation is 30.9% (inactive). `NC(=O)c1cc2cc(Cl)ccc2o/c1=N/NC(=O)c1cccs1`: the max activation was -12.9% [at 0.135 µM, 100% = signal doubled over neutral wells] (inactive).

For the molecule `N#CCCN(Cc1ccccc1)C(=O)c1cccs1`, the max activation was -20.9% [at 11 µM, 100% = signal doubled over neutral wells] (inactive). The result for `CCOC(=O)c1cc(CC)sc1NC(=O)COC(=O)c1cnccn1` reads -18.2% [at 0.005 µM, 100% = signal doubled over neutral wells] (inactive). Take `COc1cccc(CNC(=O)c2cccnc2Sc2ccccc2)c1`: the max activation is -18.8% [at 0.0016 µM, 100% = signal doubled over neutral wells] (inactive). Next, `CCOc1ncccc1C(=O)NCc1cccc(OC)c1`: -19.1% [at 0.0016 µM, 100% = signal doubled over neutral wells] (inactive); `CCOc1ccc(CCNC(=O)COC(=O)c2nccnc2N)cc1OCC`: 16.3% [at 0.42 µM, 100% = signal doubled over neutral wells] (inactive). The result for `C/C(Cl)=C\Cn1c(N2CCCC2)nc2c1c(=O)[nH]c(=O)n2C` reads -16.5% [at 0.0016 µM, 100% = signal doubled over neutral wells] (inactive); that for `COc1ccc(NC(=O)Cc2c(SC)c3ccccc3n2Cc2ccccc2)cc1`, 28.7% [at 1.2 µM, 100% = signal doubled over neutral wells] (inactive).

Regarding `CCCCC(=O)N(C)c1c(CC)nc2c(OCc3ccc(C(F)(F)F)cc3)cccn12`, the max activation is -15.2% (inactive). Next, `CCc1nc2c(OCc3ccccc3C(=O)OC)cccn2c1N(C)C(=O)c1ccncc1`: -29.4% (inactive); `C[C@@H]1CN([C@@H](C)CO)C(=O)c2cccc(NC(=O)Nc3ccc(C(F)(F)F)cc3)c2O[C@H]1CN(C)Cc1ccc(Cl)c(Cl)c1`: -26.5% [at 11 µM, 100% = signal doubled over neutral wells] (inactive). The result for `C[C@@H]1CN([C@H](C)CO)C(=O)c2cc(C#CCc3ccccc3)cnc2O[C@H]1CN(C)C(=O)C1CCC1` reads 25.2% [at 0.015 µM, 100% = signal doubled over neutral wells] (inactive); that for `C[C@@H]1CN([C@H](C)CO)C(=O)c2cc(C#CCN(C)C)cnc2O[C@H]1CN(C)S(=O)(=O)c1cn(C)cn1`, 31.4% [at 0.015 µM, 100% = signal doubled over neutral wells] (inactive). Take `C[C@H]1CN([C@@H](C)CO)C(=O)c2ccccc2-c2ccccc2CO[C@@H]1CN(C)Cc1ccc(Cl)c(Cl)c1`: the max activation is -38.4% [at 3.8 µM, 100% = signal doubled over neutral wells] (inactive). Next, `C[C@H]1CN([C@@H](C)CO)C(=O)c2ccccc2-c2ccccc2CO[C@@H]1CN(C)Cc1cccc(C(F)(F)F)c1`: -39% [at 11 µM, 100% = signal doubled over neutral wells] (inactive); `COCC(=O)N(C)C[C@H]1Oc2cc(Br)ccc2S(=O)(=O)N([C@H](C)CO)C[C@H]1C`: -5.77% [at 0.046 µM, 100% = signal doubled over neutral wells] (inactive); `C[C@@H]1CN([C@H](C)CO)S(=O)(=O)c2ccc(-c3ccc(C#N)cc3)cc2O[C@H]1CN(C)C`: 15.6% [at 0.046 µM, 100% = signal doubled over neutral wells] (inactive). Next, `C[C@H](CO)N1C[C@H](C)[C@@H](CN(C)C(=O)CC2CC2)Oc2cc(C#CC(C)(C)O)ccc2S1(=O)=O`: 36.4% [at 0.046 µM, 100% = signal doubled over neutral wells] (inactive).
